Drawing on PubChem BioAssay AID1479144 (National Center for Advancing Translational Sciences (NCATS), 2020), this text covers Potency for 14 molecules.

Records with an inconclusive call do not appear. Where a call stands in place of a potency, no number is given. The source made the active and inactive calls. Calls follow the shape of the full dose curve.

The nature of the experiment: Confirmatory qHTS for Vero E6 cytotoxicity: counterscreen for inhibitors of SARS-S pseudo-typed particle cell entry. The note with it: cell viability; series mostly up to 57.1 µM. A general note: Quantitative high-throughput screening tests each substance at several concentrations.
On to `CC(C)(C)NCC(O)COc1ccccc1C1CCCC1` (centres undefined), for which the Potency result was “inactive”.

Consider `CCCCCCOC(=O)NC(=N)c1ccc(NCc2nc3cc(C(=O)N(CCC(=O)OCC)c4ccccn4)ccc3n2C)cc1`, for which the Potency entry is “inactive”.

In the case of `C/C=C(/C)C(=O)O[C@H]1C(C)=CC23C(=O)C(C=C(CO)[C@@H](O)[C@]12O)[C@H]1[C@@H](C[C@H]3C)C1(C)C` (some centres undefined), the Potency result is “inactive”.

In the case of `Cc1cn([C@H]2C[C@H](N=[N+]=[N-])[C@@H](CO)O2)c(=O)[nH]c1=O`, the Potency result was “inactive”. With `Cc1cc(-n2c(=O)[nH]c(=O)n(C)c2=O)ccc1Oc1ccc(S(=O)(=O)C(F)(F)F)cc1`, the Potency entry was “inactive”. As for `Cc1nn(C)c2c1C(c1ccccc1F)=NCC(=O)N2C`, the entry is “inactive”; as for `COC(=O)C1=C(C)NC(C)=C(C(=O)OCC(C)C)C1c1ccccc1[N+](=O)[O-]` (centres undefined), 27.1 µM (active); as for `CCN(CC)Cc1cc(Nc2ccnc3cc(Cl)ccc23)ccc1O`, “inactive”. Regarding `CCN1CCN(Cc2ccc(Nc3ncc(F)c(-c4cc(F)c5nc(C)n(C(C)C)c5c4)n3)nc2)CC1`, the Potency result was “inactive”. In the case of `CC(=O)N1CCN(c2ccc(OC[C@H]3CO[C@](Cn4ccnc4)(c4ccc(Cl)cc4Cl)O3)cc2)CC1`, the Potency result is “inactive”. To `C[n+]1c2cc(N)ccc2cc2ccc(N)cc21` (tested in a mixture with another compound) belongs 10.8 µM (active). To `N#CC(c1ccc(Cl)cc1)c1c(Cl)cc(-n2ncc(=O)[nH]c2=O)cc1Cl` (centres undefined) belongs 24.1 µM (active).

With `Cc1nnc(C(=O)NC(C)(C)c2nc(C(=O)NCc3ccc(F)cc3)c(O)c(=O)n2C)o1`, the Potency result was “inactive”. As for `CC(=O)OCC1=C(C(=O)O)N2C(=O)[C@@H](NC(=O)Cc3cccs3)[C@H]2SC1`, the entry is “inactive”.
